Laboratory results: PubChem BioAssay AID1159580 (chemical genetic matrix, 2015)
“And” between values parts separate entries of the source, which are not always exact repeats. Equal entries are not always repeated. Among all 5,500 compounds or so, about 2,000 (36%) were called active. Roughly 18% stayed inconclusive and do not appear here. Cut-off read from the data, not from the text of the source: active = normalized growth mostly below about 0.91 (no sharp cut-off); inconclusive = no clear call, values can overlap the other calls; inactive = mostly above about 0.92. Some of the results follow.

Assay: chemical genetic growth profiling, strain panel (AID 1159580);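 note: tested at 20 µM; growth read once vehicle control cultures reached saturation at 30 °C; 1 = growth at the plate median or of vehicle wells; lower values mean less growth of the strain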
Conditions: S. cerevisiae deletion strains, growth OD

Measured: normalized growth

c1ccc2c(c1)sc1ccccc12
inactive: locus YAL021C, strain ccr4, hits give low values 1.02 | locus YBR021W, strain FUR4, hits give low values 1.03 | locus YBR171W, strain sec66, hits give low values 0.912 | locus YBR229C, strain ROT2, hits give low values 1 | locus YBR279W, strain paf1, hits give low values 0.952 | locus YCL029C, strain bik1, hits give low values 0.973 | locus YDL035C, strain GPR1, hits give low values 0.99 | locus YDL040C, strain nat1, hits give low values 0.942 | locus YDL074C, strain BRE1, hits give low values 0.97 | locus YDL101C, strain DUN1, hits give low values 0.96 | locus YDL134C, strain PPH21, hits give low values 0.938 | locus YDL185W, strain tfp1, hits give low values 0.986 | locus YDL192W, strain arf1, hits give low values 0.959 | locus YDR069C, strain doa4, hits give low values 1.02 | locus YDR101C, strain arx1, hits give low values 0.955 | locus YDR159W, strain sac3, hits give low values 0.869 | locus YDR162C, strain NBP2, hits give low values 0.883 | locus YDR195W, strain ref2 1.09 | locus YDR388W, hits give low values 0.971 | locus YDR502C, strain sam2, hits give low values 0.928 | locus YEL037C, strain rad23, hits give low values 0.933 | locus YEL061C, strain CIN8, hits give low values 0.991 | locus YER016W, strain bim1, hits give low values 0.957 | locus YER110C, hits give low values 0.97 | locus YER155C, strain BEM2, hits give low values 0.946 | locus YER167W, strain BCK2, hits give low values 0.96 | locus YFR010W, strain ubp6, hits give low values 0.976 | locus YGL078C, strain dbp3, hits give low values 0.973 | locus YGL086W, strain mad1, hits give low values 0.941 | locus YGL167C, strain pmr1, hits give low values 0.937 | locus YGL248W, strain PDE1, hits give low values 0.898 | locus YGR135W, strain pre9, hits give low values 0.929 | locus YGR229C, strain SMI1, hits give low values 0.917 | locus YGR252W, strain gcn5, hits give low values 1.02 | locus YHR027C, strain rpn1, hits give low values 0.922 | locus YHR030C, strain SLT2, hits give low values 0.978 and 0.997 | locus YHR079C, strain IRE1 (second series), hits give low values 0.957 | locus YHR079C, strain IRE1, hits give low values 0.996 | locus YHR094C, strain hxt1, hits give low values 0.972 | locus YHR129C, strain ARP1, hits give low values 0.981 | locus YHR200W, strain rpn10, hits give low values 0.97 | locus YIL066C, strain RNR3, hits give low values 0.994 | locus YIL073C, strain SPO22, hits give low values 0.951 | locus YIL125W, strain kgd1, hits give low values 0.962 | locus YIR030C, strain dcg1, hits give low values 0.957 | locus YJL095W, strain BCK1, hits give low values 0.834 and 1.01 | locus YJL115W, strain asf1, hits give low values 0.921 | locus YJL134W, strain LCB3, hits give low values 0.995 | locus YJL154C, strain vps35, hits give low values 0.924 | locus YJL168C, strain set2, hits give low values 0.97 | locus YJL187C, strain SWE1 (second series), hits give low values 0.957 | locus YJR043C, strain POL32, hits give low values 0.99 | locus YJR066W, strain TOR1, hits give low values 0.974 | locus YKL009W, strain mrt4, hits give low values 0.966 | locus YKL068W, hits give low values 0.973 | locus YKL085W, strain MDH1 (second series), hits give low values 0.971 | locus YKL085W, strain MDH1, hits give low values 0.971 | locus YLL041C, strain sdh2, hits give low values 0.935 | locus YLR039C, strain RIC1, hits give low values 0.735 | locus YLR058C, strain SHM2, hits give low values 0.968 | locus YLR102C, strain apc9, hits give low values 0.974 | locus YLR113W, strain HOG1, hits give low values 1.02 | locus YLR262C, strain YPT6, hits give low values 0.656 | locus YLR268W, strain sec22, hits give low values 0.897 | locus YLR330W, strain CHS5, hits give low values 0.95 | locus YLR342W, strain FKS1 (second series), hits give low values 1.03 | locus YLR342W, strain FKS1, hits give low values 0.959 | locus YLR357W, strain rsc2, hits give low values 0.909 | locus YLR370C, strain arc18, hits give low values 0.929 | locus YLR384C, strain iki3, hits give low values 0.939 | locus YML016C, strain PPZ1, hits give low values 0.988 | locus YML124C, strain tub3, hits give low values 0.971 | locus YMR078C, strain ctf18, hits give low values 0.967 | locus YMR231W, strain pep5, hits give low values 0.967 | locus YMR263W, strain SAP30, hits give low values 0.954 | locus YMR307W, strain GAS1, hits give low values 0.869 | locus YNL067W, strain RPL9B, hits give low values 0.955 | locus YNL128W, strain TEP1, hits give low values 0.965 | locus YNL183C, strain NPR1, hits give low values 0.96 | locus YNL209W, strain ssb2, hits give low values 0.948 | locus YNL233W, strain BNI4, hits give low values 0.873 | locus YNL250W, strain rad50, hits give low values 0.974 | locus YNL271C, strain bni1, hits give low values 0.95 | locus YNL298W, strain CLA4, hits give low values 0.929 | locus YNR052C, strain pop2, hits give low values 0.991 | locus YOL012C, strain htz1 0.804 | locus YOL147C, strain pex11, hits give low values 0.953 | locus YOR061W, strain CKA2, hits give low values 0.994 | locus YOR069W, strain VPS5, hits give low values 0.996 | locus YOR070C, strain gyp1, hits give low values 0.937 | locus YOR080W, strain dia2, hits give low values 0.948 | locus YOR136W, strain idh2, hits give low values 0.951 | locus YOR144C, strain elg1, hits give low values 0.972 | locus YOR231W, strain MKK1, hits give low values 1.03 | locus YOR270C, strain vph1, hits give low values 1.02 | locus YOR290C, strain snf2, hits give low values 0.891 | locus YOR316C, strain cot1, hits give low values 0.966 | locus YPL240C, strain hsp82, hits give low values 0.934 | locus YPL241C, strain CIN2, hits give low values 0.999 | locus YPL256C, strain CLN2, hits give low values 0.984 | locus YPR119W, strain clb2, hits give low values 0.965 | locus YPR141C, strain kar3, hits give low values 0.959 | locus YPR163C, strain tif3, hits give low values 0.983 | locus YPR167C, strain met16, hits give low values 0.972
active: locus YAL013W, strain DEP1, hits give low values 0.807 | locus YAL026C, strain drs2, hits give low values 0.832 | locus YAL030W, strain snc1, hits give low values 0.851 | locus YBL061C, strain skt5, hits give low values 0.811 | locus YBR009C, strain hhf1, hits give low values 0.734 | locus YBR023C, strain chs3, hits give low values 0.867 | locus YBR231C, strain swc5, hits give low values 0.86 | locus YCL011C, strain gbp2, hits give low values 0.815 | locus YCL016C, strain dcc1, hits give low values 0.877 | locus YCL069W, strain vba3, hits give low values 0.778 | locus YCR088W, strain abp1, hits give low values 0.905 | locus YDL005C, strain med2, hits give low values 0.906 | locus YDR001C, strain nth1, hits give low values 0.894 | locus YDR137W, strain rgp1, hits give low values 0.427 | locus YDR297W, strain sur2, hits give low values 0.842 | locus YDR318W, strain mcm21, hits give low values 0.912 | locus YDR334W, strain swr1, hits give low values 0.871 | locus YDR335W, strain msn5, hits give low values 0.781 | locus YDR392W, strain spt3, hits give low values 0.588 | locus YEL003W, strain gim4, hits give low values 0.572 | locus YEL061C, strain CIN8 (second series), hits give low values 0.8 | locus YER015W, strain faa2, hits give low values 0.765 | locus YER111C, strain swi4, hits give low values 0.823 | locus YER155C, strain BEM2 (second series), hits give low values 0.223 | locus YGL173C, strain kem1, hits give low values 0.827 | locus YGL227W, strain vid30, hits give low values 0.809 | locus YGL240W, strain doc1, hits give low values 0.778 | locus YGL253W, strain hxk2, hits give low values 0.854 | locus YHR013C, strain ard1, hits give low values 1.25 [resistant] | locus YHR142W, strain chs7, hits give low values 0.597 | locus YJL092W, strain hpr5, hits give low values 0.841 | locus YJL095W, strain BCK1 (second series), hits give low values 0.834 | locus YJL129C, strain trk1, hits give low values 0.802 | locus YJL164C, strain tpk1, hits give low values 0.802 | locus YJL166W, strain qcr8, hits give low values 0.652 | locus YJL187C, strain SWE1, hits give low values 0.882 | locus YKL160W, strain elf1, hits give low values 0.845 | locus YKR001C, strain vps1, hits give low values 0.812 | locus YKR026C, strain gcn3, hits give low values 0.835 | locus YKR091W, strain srl3, hits give low values 0.924 | locus YLL001W, strain dnm1, hits give low values 0.768 | locus YLL026W, hits give low values 0.814 | locus YLR027C, strain aat2, hits give low values 0.757 | locus YLR221C, strain rsa3, hits give low values 0.779 | locus YLR258W, strain gsy2, hits give low values 0.891 | locus YLR262C, strain YPT6 (second series), hits give low values 0.315 | locus YLR320W, strain mms22, hits give low values 0.662 | locus YLR371W, strain rom2, hits give low values 0.854 | locus YLR418C, strain cdc73, hits give low values 0.785 | locus YML032C, strain rad52, hits give low values 0.9 | locus YML120C, strain ndi1, hits give low values 0.749 | locus YMR058W, strain fet3, hits give low values 0.774 | locus YMR125W, strain sto1, hits give low values 0.844 | locus YMR129W, hits give low values 0.909 | locus YMR205C, strain PFK2, hits give low values 0.737 | locus YMR223W, strain ubp8, hits give low values 0.86 | locus YNL071W, strain lat1, hits give low values 0.613 | locus YNL153C, strain GIM3, hits give low values 0.728 | locus YNL248C, strain rpa49, hits give low values 0.748 | locus YNL307C, strain MCK1, hits give low values 0.849 | locus YNL322C, strain KRE1 (second series), hits give low values 0.894 | locus YNR049C, strain mso1, hits give low values 0.915 | locus YOR001W, strain rrp6, hits give low values 0.714 | locus YOR083W, strain WHI5, hits give low values 0.812 | locus YOR106W, strain vam3, hits give low values 0.727 | locus YOR184W, strain ser1, hits give low values 0.676 | locus YOR265W, strain rbl2, hits give low values 0.873 | locus YPL051W, strain arl3, hits give low values 0.776 | locus YPL078C, strain atp4, hits give low values 0.691 | locus YPL106C, strain sse1, hits give low values 0.778 | strain wtn01, hits give low values 0.893
